Measurements: PubChem BioAssay (NCATS)
Results filed as inconclusive are left out. The source made the active and inactive calls. Calls follow the shape of the dose curve; as a rule, active = well fitted curve in either direction with a large enough effect (not every such curve was filed as active); inconclusive = small, poorly fitted or top-dose-only effect, or another doubt; inactive = flat fitted curve, though single readings scatter. Residues, ends and D or L forms follow the SMILES beside them.

Molecular target: Mitogen-activated protein kinase 10 (Mus musculus) (UniProt Q61831)
Experiment: JNK3 AlphaScreen Assay (AID 530);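 also: kinase came from lysate of stimulated human HepG2 cells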
Settings: JNK3 lysate, c-Jun phosphorylation; series mostly up to 57.1 µM; activity change, negative = inhibition: at the top concentration
Excerpt: NIH Chemical Genomics Center [NCGC]
NIH Molecular Libraries Screening Centers Network [MLSCN]
The c-jun N-terminal kinase (JNK) family are serine/threonine protein kinases that phosphorylate c-jun, a component of the transcription factor […] (AP-1). JNK kinases are members of the mitogen-activated protein kinase family including the extracellular regulated kinases and p38 kinases. Three JNK genes (JNK 1, 2, and 3) have been identified in humans so far. JNK1 and JNK2 have a broad distribution and JNK3 is primarily found in neuronal tissues and cardiac myocytes.
JNK3 has been under consideration as a target for the treatment of neurodegenerative disorders. […] JNK pathway is also involved in pathological process in a mouse model of Parkinson's disease (Xia et al., 2001).
Given these potential tissue distributions and links to neuroprotection, JNK3 inhibitors should provide useful investigational tools to study the role of this kinase in several diseases including, arthritis, stroke, myocardial infarction, ischemic injury and Parkinson's disease.
A homogeneous AlphaScreen is developed to measure the activity of JNK3. AlphaScreen is a two bead-based proximity-dependent chemical energy transfer luminescent assay platform. The phosphorylation of a biotinylated c-jun substrate by JNK3 can be detected with an antibody raised against phosphorylated c-jun. This process brings streptavidin donor beads and Protein-A acceptor beads to within a proximity range of <200 nm, and subsequently lead a chemical luminescent reaction upon exciting donor beads with 680 nm laser excitation light. Inhibition of JNK3 activity by small molecules and subsequent decrease in the antibody binding to biotinylated c-jun could attenuate or abolish this chemical luminescent reaction.
Yang DD, Kuan CY, Whitmarsh AJ, Rincon M, Zheng TS, Davis RJ, Rakic P and Flavell RA (1997) Absence of excitotoxicity-induced apoptosis in the hippocampus of mice lacking the Jnk3 gene. Nature 389:865-870. [PMID: 9349820]
Herdegen T, Claret FX, Kallunki T, Martin-Villalba A, Winter C, Hunter T, and Karin M (1998) Lasting N-terminal phosphorylation of c-Jun and activation of c-Jun N-terminal kinases after neuronal injury. J.Neurosci. 18:5124-5135. [PMID: 9651196]
Xia XG, Harding T, Weller M, Bieneman A, Uney JB and Schulz JB (2001) Gene transfer of the JNK interacting protein-1 protects dopaminergic neurons in the MPTP model of Parkinson's disease. Proc.Natl.Acad.Sci.U.S.A. 98:10433-10438.
NCGC Assay Protocol Summary:
GST-cJun (1-79) (Stratagene, La Jolla CA, #205145) was biotnylated by PerkinElmer (PerkinElmer-BioSignalInc. Montreal, Canada) and was detectable by the streptavidin Donor beads. Anti-(phospho)cJun (Ser73) antibody was from UpState (Charlottesvilles, VA, #06-659). JNK3-containing lysates were generated from HepG2 cells and pre-activated by interleukin1-beta and tumor necrosis factor alpha. All reagents were stored at -20 C before using. Phosphorylated biotinylated-GST-cJun was recognized by Anti-(phospho)cJun (Ser73) antibody and this process brings acceptor and donor beads together. Therefore JNK3 phosphorylation of cJun can be measured by Alpha reading by EnVision (PerkinElmer, Boston, MA).
The composition of kinase buffer was (in mM) 20 tris- HCl (pH 7.6) 10 MgCl2, 1 DTT, and 0.1 Na3VO4 and 0.01% Tween-20. Beads were diluted in detection buffer containing (in mM) 20 tris-HCl (pH 7.7), 20 NaCl and 80 EDTA and 0.3% BSA. The assay was performed at room temperature. All compounds were screened as titrations from 0.6 nM to 46 uM final concentration. The assay was performed in 1536-well format (white solid bottom and untreated) as follows:
Sequence,Parameter,Value,Description
1,Reagent,3 uL,Biotin-GST-cJun, Anti-(phospho)cJun and pre-activated JNK3-containing lysates
2,Compound,23 nL,Final concentration was 0.6nM to 46uM
3,Time,15 minutes,Room Temperature
4,Reagent,1 uL,ATP final concentration 10uM
6,Reagent,0.5 uL,2ng/well bead mixture
[…]
% is scaled to controls: 0 for no effect and ±100 for the full control effect; potency is read from the fitted curve at half-maximal effect.

Compound	activity change, negative = inhibition	Potency
CC[C@]1(O)C[C@@H]2CN(CCc3c([nH]c4ccccc34)[C@](C(=O)OC)(c3cc4c(cc3OC)N(C)[C@H]3[C@](O)(C(=O)OC)[C@@H](C(=O)OC)[C@@]5(CC)C=CCN6CC[C@@]43[C@@H]65)C2)C1	6.82% (inactive)	–
Cc1c(C(=O)NN2CCOCC2)nn(-c2ccc(Cl)cc2Cl)c1-c1ccc(I)cc1	-12.4% (inactive)	–
Cc1cc([C@](C)(N)C(=O)O)ccc1P(=O)(O)O	-6.44% (inactive)	–
CC(C)NC[C@@H](O)COc1cccc2[nH]ccc12	–	inactive
CC(C)Oc1ccc2c(=O)c3cc(C(=O)O)ccc3oc2c1	-17.3% (inactive)	–
CC[N+](C)(CC)CC(=O)Nc1c(C)cccc1C	-7.25% (inactive)	–
C=CC(C)(C)c1[nH]c2ccccc2c1C1=C(O)C(=O)C(c2c[nH]c3c(CC=C(C)C)cccc23)=C(O)C1=O	–	6.31 µM (active)
CCCn1c(=O)c2[nH]c(-c3ccccc3)nc2n(CCC)c1=O	5.05% (inactive)	–
NC(=O)C[C@H](NC(=O)Cc1ccc(O)cc1O)C(=O)O	-13.2% (inactive)	–
Cc1ccccc1N=C(N)Nc1ccccc1C	-15.2% (inactive)	–
CC(=O)NCC(=O)N[C@H](CCC(=O)O)C(=O)O (HELM PEPTIDE1{[ac].G.[dE]}$$$$V2.0)	-14.7% (inactive)	–
Cc1cc(Cn2cnc3c2C[C@@H](C(=O)O)N(C(=O)C(c2ccccc2)c2ccccc2)C3)ccc1N(C)C	-27.4% (inactive)	–
C1=C(CN2CCOCC2)COc2c1cccc2OC[C@@H]1CNCCO1	11.2% (inactive)	–
NC[C@](O)(CS(=O)(=O)O)c1ccc(Cl)cc1	–	inactive
CC1(C)CC(=O)C([C@H]2C3=C(CC(C)(C)CC3=O)Oc3ccccc32)C(=O)C1	-19.8% (inactive)	–
O=S(=O)(c1cccc2cnccc12)N1CCNCC1	14.9% (inactive)	–
C[C@@H](/C=C\c1cccc(Oc2ccc(F)cc2)c1)N(O)C(N)=O	8.58% (inactive)	–
OC[C@@H](O)COc1cccc2ccccc12	-16.2% (inactive)	–
N[C@@H](C(=O)O)c1ccc(C(=O)O)c(C(=O)O)c1	–	inactive
O=C1CC[C@H](N2C(=O)c3ccccc3C2=O)C(=O)N1	–	inactive

Compound	activity change, negative = inhibition	Potency
O=S(c1ccccc1)c1ccc2nnnn2n1 (stereo not given)	-14.9% (inactive)	–
CCN(CC)CCOC(=O)C1(c2ccc([N+](=O)[O-])cc2)CCCC1	–	inactive
CCC(C)(C)N=C(NC#N)Nc1cccnc1	7.77% (inactive)	–
CC1(COc2ccc(C[C@H]3SC(=O)NC3=O)cc2)CCCCC1	-12.7% (inactive)	–
CN(C)CCCSc1ccccc1NC(=O)/C=C\c1ccccc1	-24.4% (inactive)	–
CC(C)(C)NC[C@H](O)COc1cccc2[nH]c(=O)[nH]c12	–	inactive
N[C@H](C(=O)O)c1ccc(C(=O)O)cc1	12.5% (inactive)	–
O=C(O)[C@H]1CN[C@H](C(=O)O)C1	21.2% (inactive)	–
COc1cc(N)c(Cl)cc1C(=O)CCC1CCN(CCNS(C)(=O)=O)CC1	-21% (inactive)	–
c1cc2c(cc1C1CCCCC1)c1c3n2CCN[C@H]3CCC1	-12.3% (inactive)	–
O=C(NCCNC[C@@H](O)COc1ccc(O)cc1)N1CCOCC1	–	inactive
N=C(C[C@@H](O)COc1ccccc1-c1ccccc1)N1CCCCC1	0.46% (inactive)	–
CC[N+](C)(CC)CCC[n+]1c(-c2ccccc2)c2cc(N)ccc2c2ccc(N)cc21	-25.9% [at 25.6 µM] (inactive)	–
Fc1cccc(/C=N\N=C/c2cccc(F)c2)c1	5.78% (inactive)	–
CCCn1c(=O)c2[nH]c(-c3ccc(OCC(=O)Nc4ccc(C(C)=O)cc4)cc3)nc2n(CCC)c1=O	9.03% (inactive)	–
NCCC[C@@H](N)C(=O)O	6.02% [at 11.4 µM] (inactive)	–
NCCNS(=O)(=O)c1cccc2cnccc12	–	inactive
COc1ccc(/C=C\C(=O)Nc2ccccc2C(=O)O)cc1OC	-19.9% (inactive)	–
N[C@@H](Cc1cc(-c2ccc(Cl)cc2Cl)cc(CP(=O)(O)O)c1O)C(=O)O	-20.1% (inactive)	–
CCC(=O)N[C@@H]1Cc2ccccc2[C@@H](c2ccccc2)C1	-15.6% (inactive)	–
